From PubChem
Sm TGR inh: S. mansoni TGR enzyme inhibition. Potency, µM (doses to about 114 µM), hits mostly inhibitors. purified TGR, DTNB reduction, TNB absorbance 405 nm. Q962Y6. 360,000 tested, 3% active; further: nearly all actives have a fitted effect of over 60% in size
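TGR 20 nM + NADPH 100 uM (dispensed conc.), cpd preinc 15 min RT; start with NADPH (500 uM addition) then DTNB (15 mM addition). Kinetic TNB absorbance, 405 nm filter. Four-parameter Hill fit across titration.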
Pf growth 96h: P. falciparum growth inhibition at 96 hour, primary screen for plastid delayed-death inhibitors. AID 504834. Potency, µM (highest dose often 28.7 µM), usual class: inhibitors. P. falciparum luciferase reporter growth, 96 h. 320,000 tested, 6.9% active
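Two parasite generations (96 h, 37 C, 5% CO2) of compound exposure in infected erythrocytes (0.05% parasitemia, 2% hematocrit). Luciferase-reporter P. falciparum; decreased luminescence indicates inhibited growth, aimed at apicoplast-acting delayed death.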
SARS PLpro yeast: inhibitors of SARS-CoV papain-like protease in yeast. S. cerevisiae expressing SARS-CoV PLpro, growth rescue. Potency, µM (series often up to 32.9 µM), most hits filed as activators. 330,000 tested, 0.19% active. AID 485353; calls by dose curve; further: nearly all actives have a fitted effect of over 55% in size
HCMV antiviral: inhibitors of human cytomegalovirus; 410,000 tested, 4.5% active; HFF cells, HCMV-luciferase reporter, 72 h; hits give low values; activity change, negative = inhibition, % at 57.5 µM; in the data active means activity change below about -60%; inconclusive means no clear call, values can overlap the other calls; inactive means above about -39%
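Human foreskin fibroblasts infected with luciferase-reporter HCMV at MOI 1 PFU/cell, compounds at two doses. Luciferase measured 72 h post infection; normalized to buffer-only basal and Salinomycin (10uM) controls.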
HCV inh: HCV inhibition | Huh7.5.1 HCVcc-Cre infection, luciferase reporter, 44 h | 340,000 tested, 3.4% active | Potency, µM (highest dose often 41.8 µM), most hits filed as inhibitors
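Luciferase read-out (15 sec integration) after a 15 min room-temperature substrate step quantifies HCVcc-Cre infection. Cells, 1,000 per well, had compound added 4 h post-plating, then virus at ~0.5 moi, and were cultured 44 h.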
Pf growth 48h: inhibits P. falciparum growth in the first generation, 48 h; P. falciparum luciferase growth in erythrocytes, 48 h; Potency, µM (highest dose often 28.7 µM), hits mostly inhibitors; 310,000 tested, 5.9% active
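Cell-based growth assay: transgenic P. falciparum expressing firefly luciferase, cultured in red cells within RPMI 1640 containing 0.5% w/v Albumax, 24 mM bicarbonate and gentamycin. A drop in luciferase activity indicates inhibition.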
Numbers stand for hits; . = inactive; ? = inconclusive; / = no result given. Shown are actives, neighbours in structure and some others; about 15% of the full set was active somewhere. Unless noted, the call rests on the fitted dose curve; in most records, active means well fitted curve in the direction sought with a large enough effect; inconclusive means small, poorly fitted or top-dose-only effect, or another doubt; inactive means no such curve, though single readings can be large; an effect the other way counts as inactive or inconclusive.

SMILES | Sm TGR inh | Pf growth 96h | SARS PLpro yeast | HCMV antiviral | HCV inh | Pf growth 48h
NC(=O)C1=C[C@H](c2csc3ccccc23)C[C@H](OCCCCO)O1 | ? | . | . | . | . | .
C[n+]1ccccc1/C=C/c1ccc(F)c(F)c1 | . | . | . | ? | . | ?
CC(C)(C)S(=O)N1CCC[C@@H]1c1noc2cc3ccccc3cc12 (some centres undefined) | / | / | / | . | / | /
O=C(c1ccco1)N1CCc2[nH]nc(-c3ccccc3)c2C1 | . | ? | . | . | . | .
O=C(NS(=O)(=O)c1ccc(NC(=O)C2CCCO2)cc1)c1ccccc1 (centres undefined) | . | ? | . | . | . | .
COC(=O)C1=C(c2ccc(F)cc2F)C[C@@H]2CC[C@H]1N2C(=O)NCCO | . | . | . | . | . | .
CC(=O)c1c2c(cc3ccc(Cl)cc13)CCC2 | / | / | / | . | / | /
COc1ccccc1Oc1cc(C#N)c(C#N)cc1-n1nnc2ccccc21 | . | 2.3µM | . | -92 | ? | 9.3µM
C=CCn1c(SC2CCOC2=O)nc2sc(C)c(C)c2c1=O (centres undefined) | . | 13.1µM | . | . | . | .
CC1CN(c2ccc([N+](=O)[O-])cc2Cl)CCN1S(C)(=O)=O (centres undefined) | . | . | . | . | . | 3.3µM
CCn1cc(C(=O)NCCCOC)c(=O)c2cc(S(=O)(=O)N(C)C3CCCCC3)ccc21 | . | . | . | . | . | ?
Fc1ccc(N2N=C(c3cccs3)CC2c2ccccc2)cc1 (centres undefined) | . | . | . | . | ? | 13µM
CN(c1ccccc1)S(=O)(=O)c1cccc(NC(=O)C2CC(=O)N(Cc3ccccc3)C2)c1 (centres undefined) | . | ? | . | . | 13µM | ?
CCOC1=C2[C@H]([C@H]3C(=O)N(c4ccccc4)C(=O)[C@H]3C1)[C@@H](C(C)C)N(S(=O)(=O)c1ccc(C)cc1)[C@H]2c1ccccc1 | / | / | / | . | / | /
CC(C)c1nnc(NC(=O)CCC(=O)NCC2CCCO2)s1 (centres undefined) | . | 2.1µM | . | . | . | .
CSc1nc(SCC(N)=O)c2c3c(sc2n1)CN(C)CC3 | . | 0.586µM | . | . | . | 3.29µM
CCOC(=O)Cn1c(=O)c2c(nc(Br)n2Cc2ccccc2Cl)n(C)c1=O | . | . | . | . | ? | ?
COc1ccccc1CNc1ncnc2c1nc1n2CCCC1 | . | / | / | . | / | /
CN(C)CCCNS(=O)(=O)c1ccc(N2CCN(Cc3ccc4c(c3)OCO4)CC2)c([N+](=O)[O-])c1 | . | 9.3µM | . | . | 5.6µM | 12µM
Nc1ccccc1C(=O)c1ccccc1 | . | . | . | . | ? | /
CCOC(=O)c1c(/C=N/Nc2ccccc2)c2sc(C)cc2n1C | 22.4µM | ? | . | / | / | 9.28µM
Cc1cc(-c2ccccc2)nc(N/N=C/c2ccco2)n1 | . | . | . | . | . | .
Cc1cccc2cc(CN(CC3CCCO3)C(=O)c3ccco3)c(=O)[nH]c12 (centres undefined) | 35µM | ? | . | . | . | .
Cc1cc2ccccc2n1-c1ccc(C(=O)N2CCC(C(=O)NCc3ccccc3Cl)CC2)s1 | . | / | / | . | / | /
COc1ccc(C(=O)N/C(=C\c2cccc3ccccc23)C(=O)N2CCN(C)CC2)cc1OC | . | . | . | . | . | .
SMILES | Sm TGR inh | Pf growth 96h | SARS PLpro yeast | HCMV antiviral | HCV inh | Pf growth 48h
CCN(CC)CC#CCOC(=O)[C@@](O)(c1ccccc1)C1CCCCC1 | / | 12µM | / | / | / | ?
Cc1cc(N2C(=O)C(=O)/C(=C(/O)c3ccc(F)cc3)C2c2ccc(Cl)cc2)no1 (centres undefined) | . | . | . | . | . | 13µM
CC[N+](C)(CC)CCC(c1ccccc1)C1CCCCC1 (centres undefined) | 18µM | ? | . | . | . | 6.6µM
O=C(Nc1ccc(F)cc1)c1ccc(NC(=O)C2CCCO2)cc1 (centres undefined) | . | 1.9µM | . | / | . | .
COc1ccccc1N1CCN(C(=O)c2ccc(Cl)c(S(=O)(=O)NCc3ccco3)c2)CC1 | . | / | . | . | 8.91µM | ?
CCNC(=S)N1CCN(c2nc(-c3cccc(OC)c3)cs2)CC1 | . | 10µM | . | . | ? | ?
COc1ccc(Cn2cc(CN3CC(N4CC=CC4)CS3(=O)=O)nn2)cc1 (centres undefined) | / | / | / | . | / | /
Cc1cc(C(=O)Nc2c(C)nn(Cc3ccccc3Cl)c2C)no1 | . | . | . | . | . | 2.6µM
Cc1cc(C)c(NC(=S)N(CCCN2CCN(C)CC2)Cc2cccs2)c(C)c1 | . | 10µM | . | . | ? | .
CC(C)Cc1nc(N2CCNCC2)c(C#N)c2c1CCC2 | . | . | . | . | 3.16µM | ?
CCN(CC)c1cc(C)c2cc(NC(=O)c3cccc(OC)c3)ccc2n1 | . | / | / | -70.9 | / | /
CSCCC(NS(=O)(=O)c1ccc(Br)cc1)C(=O)OCC(=O)NC1CC1 (centres undefined) | . | ? | . | -65 | . | .
C(=C\c1nc2ccccc2[nH]1)/c1ccccc1 | . | ? | . | . | 11µM | .
COc1cccc(-c2ccc(NC(=O)C3CCCN(Cc4nccn4C)C3)cc2)c1 (centres undefined) | . | 13µM | . | . | ? | ?
COC(=O)c1ccc(NC(=O)C(=O)NCCc2sc(-c3cccc(F)c3)nc2C)cc1 | . | / | / | . | / | /
Cc1ncc(CN2CCCC(C(=O)Nc3ccc(-c4ccco4)cc3)C2)cn1 (centres undefined) | 45µM | . | . | . | . | .
O=C(O)c1nn(CCOc2cccc(Cl)c2)c(=O)c2ccccc12 | . | . | . | . | . | ?
COc1cccc(-c2ccc3c(N)c(C(=O)c4ccc(F)cc4)sc3n2)c1 | . | / | / | . | / | /
Cc1nc2n(n1)C(c1ccccc1)C1=C(CC(c3ccco3)CC1=O)N2 (centres undefined) | 56µM | ? | . | . | . | ?
Cc1cc(C)c(NC(=O)CSc2nnc(-c3ccncc3)n2Cc2ccco2)c(C)c1 | ? | . | . | / | ? | .
O=C(NCc1cccs1)C(=O)NCC1OCCCN1S(=O)(=O)c1cc(F)ccc1F (centres undefined) | . | . | . | . | . | ?
O=C(/C=C/c1cccc([N+](=O)[O-])c1)OCC(=O)N1CCCCC1 | / | / | / | . | / | /
